In PubChem BioAssay AID1671189 (National Center for Advancing Translational Sciences (NCATS), 2021):
Where “and” joins values, the source holds several entries; their conditions need not be identical. Identical values can stand only once. In all, about 1,100 compounds went through this assay and about 70 (6%) were called active. Roughly 22% stayed inconclusive and do not appear here. Calls come from the whole dose curve; as a rule, active = well fitted curve in the direction sought with a large enough effect; inconclusive = small, poorly fitted or top-dose-only effect, or another doubt; inactive = no such curve, though single readings can be large or run the other way. The entries come from a sample that favours actives as a whole.

Target: Polyunsaturated fatty acid lipoxygenase ALOX12 (Homo sapiens) (UniProt P18054)
Sequence (P18054 whole entry, looked up): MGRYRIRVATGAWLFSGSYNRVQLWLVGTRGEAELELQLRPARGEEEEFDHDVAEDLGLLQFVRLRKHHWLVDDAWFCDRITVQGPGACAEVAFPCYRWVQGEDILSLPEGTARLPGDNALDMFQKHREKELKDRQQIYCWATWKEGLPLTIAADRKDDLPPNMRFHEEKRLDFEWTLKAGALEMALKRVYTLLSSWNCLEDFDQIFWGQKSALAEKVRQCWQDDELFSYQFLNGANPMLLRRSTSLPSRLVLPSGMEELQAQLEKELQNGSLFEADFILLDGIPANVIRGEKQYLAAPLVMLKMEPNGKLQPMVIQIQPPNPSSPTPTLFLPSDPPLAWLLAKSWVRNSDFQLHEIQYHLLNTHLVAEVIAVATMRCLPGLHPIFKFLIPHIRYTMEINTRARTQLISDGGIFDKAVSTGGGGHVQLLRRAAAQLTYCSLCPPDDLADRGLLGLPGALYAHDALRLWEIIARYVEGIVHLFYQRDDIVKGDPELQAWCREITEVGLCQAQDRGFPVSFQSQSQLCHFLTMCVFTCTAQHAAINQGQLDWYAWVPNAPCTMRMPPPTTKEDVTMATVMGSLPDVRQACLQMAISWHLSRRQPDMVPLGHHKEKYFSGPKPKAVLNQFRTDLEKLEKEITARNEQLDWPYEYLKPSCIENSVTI
Assay: Confirmatory qHTS assay for inhibitors of human arachidonate 12S-lipoxygenase (ALOX12): Round 2
Settings: purified human 12-LOX, xylenol orange absorbance; series mostly up to 125 µM; activity change, negative = inhibition: at the top concentration
Summary of the method: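 Activity was measured as hydroperoxide formation via ferrous/xylenol orange, taking the 573 nm to 405 nm absorbance ratio. Reaction: 40 uM arachidonic acid, 30 min at room temperature, after 15 min compound preincubation with 150 nM enzyme, pH 7.0 Hepes buffer.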
% is set by controls: 0 for no effect and ±100 for the full control effect; potency is the fitted concentration of half-maximal effect.

Activity change, negative = inhibition, inactive:
O=C(N1CCCCC1)N1CCCC(c2nnc3n2CCNC3)C1 (stereo unspecified) -7.37%
O=C(C1CCCC1)N1Cc2ccccc2CC2(CCN(Cc3cccnc3)C2)C1 (stereo unspecified) -28.9%
CNC(C)c1ccc(Oc2ccccc2)cc1 (stereo unspecified) -25.5%
O=Cc1ccccc1-c1ccc(O)cc1 -36% [at 233 µM]
O=C(CCC[C@H]1NC[C@@H]2CC1CN(Cc1ccccc1)C2)NCc1ccc(F)cc1 -6.95% [at 64.5 µM]
CCC(C)Cn1c(/C=C/c2ccccc2)nc2ccccc21 (stereo unspecified) -20.9%
CC(=O)N1Cc2ccccc2CC2(CCN(Cc3ccncc3)C2)C1 (stereo unspecified) -13.8%
O=C(c1cc(C2CC2)nc2onc(C3CCCN3)c12)N1CCC(F)CC1 (stereo unspecified) -12.7%
COc1cccc(CC(=O)N2CC(CO)C3(CCNCC3)C2)c1 (stereo unspecified) -11.8% [at 64.5 µM]
COc1ccc(CNc2ncnc3c2CN(C2CCCNCC2)C(=O)CN3C)cc1 (stereo unspecified) -4.88%
O=C(Nc1ccccc1)O[C@@H]1CO[C@H]2[C@@H]1OC[C@@H]2n1nnnc1SCc1ccco1 -10.7% [at 64.5 µM]
c1ccc(NCCN2CCCC2)cc1 -22.6% [at 233 µM]
Cn1nc(C2CCCN2)c2c(C(=O)NCc3cccs3)cc(C3CC3)nc21 (stereo unspecified) -15.3%
COc1ccc(N2CC3CCC(C2)N3C(C)=O)cc1 -16.6%
CC(=O)N1CCn2cc(C(=O)N3CCOCC3)nc2C1 -9.94%
CNc1oc(-c2ccc(Cl)c(Cl)c2)nc1C#N -1.38% [at 64.5 µM]
CNc1oc(C2CCCC2)nc1C#N 18.7% [at 64.5 µM]
c1ccc(COCCCc2cnc[nH]2)cc1 -4.41%
OCC1CN(c2ncccn2)CC12CCN(Cc1cccc3[nH]ccc13)CC2 (stereo unspecified) -5.1% [at 64.5 µM]
O=C1NCc2ccccc2CC12CCN(Cc1cccc(Br)c1)C2 (stereo unspecified) -17.3%
CC(C)(N)C(=O)N1CCCC(N2CCN(Cc3ccc4c(c3)OCO4)CC2)C1 (stereo unspecified) -16% [at 64.5 µM]
CNCc1ccccc1OC(F)(F)F -3.02%
Cc1ccc(CN2CCc3oc(C)c(C(=O)N4CCSCC4)c3C2)cc1 -4.93% [at 64.5 µM]
Cn1nc(C2CCCNC2)c2c(C(=O)NCC(F)(F)F)cc(C3CC3)nc21 (stereo unspecified) -21.6%
COCCNC(=O)c1cc(C)nc2onc(C3CCCNC3)c12 (stereo unspecified) -16.4%
OC1(CN2CCN(c3nccs3)CC2)CCCNC1 (stereo unspecified) -6.16% [at 64.5 µM]
O=C1NCc2ccccc2CC12CCN(Cc1cc(O)cc(O)c1)C2 (stereo unspecified) -15%
CCOCCCNc1ncnc2c1CN(C1CCNCC1)C(=O)CN2C -15.7%
O=C(O)c1cccc(-c2cnc3ccccc3c2)c1 -20.4%
O=Cc1ccc(-c2ccc(O)cc2)cc1 -27.2% [at 233 µM]
C[S+](=O)([O-])N1CC2(Cc3ccccc3NC2=O)C1 -1.61%
Cc1cccc(-c2cnc3n[nH]c(-c4ccc5c(c4)OCO5)c3n2)c1 -11.5% [at 64.5 µM]
O=C(O)CCC(=O)N1Cc2ccccc2CC2(CCCN2CC2CCNC2)C1 (stereo unspecified) -22.5%
Cc1noc(C)c1C(=O)N1Cc2ccccc2CC2(CCCN(CC3CCNC3)C2)C1 (stereo unspecified) -14.1%
NCc1ccc(-c2cccc(O)c2)cc1 -27.6%
CN1CC(=O)N(C2CNC2)Cc2c(NC3CC3)ncnc21 5.35%
O=C1NCc2ccccc2CC12CCCN2Cc1ccsc1 (stereo unspecified) -13.5%
O=C1NCc2ccccc2CC12CCN(Cc1ccc(F)c(Cl)c1)CC2 -23.5%
O=C(c1ccc(Cl)cc1)N1CC2(CCCN(Cc3ccccn3)C2)Cc2ccccc21 (stereo unspecified) -27.8%
CN1CCC(C(=O)N2Cc3ccccc3OC3(CCN(C(=O)N(C)C)CC3)C2)CC1 -22.8%
CCOc1ccccc1CN1CCCCC12Cc1ccccc1CNC2=O (stereo unspecified) -12.7%
N[C@@H]1CC[C@H](C(=O)N2CCC(c3nccn3Cc3ccncc3)CC2)C1 -14.6% [at 64.5 µM]
COc1ccc(Nc2cnc3ccc(-c4cccc(CO)c4)nn23)cc1OC -2.32% [at 64.5 µM]
Cn1nc(C2CCCN2)c2c(C(=O)NCc3ccc(F)cc3)cc(C3CC3)nc21 (stereo unspecified) -19.8%
CCOCCCNc1ncnc2c1CN(C1CCCNCC1)C(=O)CN2C (stereo unspecified) -3.49%
CC(=O)NC(c1cccs1)c1cc(Br)c2cccnc2c1O (stereo unspecified) 6.7% [at 64.5 µM]
Cc1ccc(C(=O)N2CCn3c(nnc3C3CCNCC3)C2)cc1 -13.1%
Cc1ccc(-c2ccccc2CN)c(C)c1 -9.84%
C[S+](=O)([O-])N1Cc2ccccc2OC2(CCN(C(=O)c3ccc(N)nc3)CC2)C1 -11.4%
CN1C(=O)[C@@H]2C[C@@H](CN2C2CCCC2)Oc2ccccc21 14.6%
O=C(NCc1ccncc1)c1cc(C2CC2)nc2c1c(C1CCCN1)nn2-c1ccccc1 (stereo unspecified) -24.4%
CN1CC(=O)N(C2CCCNC2)Cc2c1ncnc2N1CCN(Cc2ccccc2)CC1 (stereo unspecified) -24.9%
COc1ccc(N2CC3CCC(C2)N3Cc2cccc(Cl)c2)cc1 -10.1%
Cc1cc(C(=O)NC2CC2)c2c(C3CCNCC3)noc2n1 -1.86%
CN1CC(=O)N(C2CCNCC2)Cc2c(NC3CCCCCC3)ncnc21 -12.8%
COc1ccc(N=C2S[C@H]3[C@H]([C@@H](O)[C@H](O)C[C@@H]3C(N)=O)N2CC2CCCCC2)cc1 -10.7% [at 64.5 µM]
CC(=O)NCCC(=O)N1Cc2ccccc2CC2(CCCN2CC2CCNCC2)C1 (stereo unspecified) -18%
O=C(c1ccc(C(F)(F)F)cc1)N1CCC2(CC1)C(=NC1CCCCC1)NC(=O)N2c1cc(F)cc(F)c1 -16.1%
CC(=O)N1CCC2(CC1)CN(C(=O)Cc1csc(N)n1)Cc1ccccc1O2 0.398%
NCC(=O)N1Cc2ccccc2CC2(CCCCN2CC2CCOCC2)C1 (stereo unspecified) 2.3%
COc1cccc(CNc2ncnc3c2CN(C2CCCNCC2)C(=O)CN3C)c1 (stereo unspecified) -12.4%
CCC(CC)Nc1ncnc2c1CN(C1CCCNCC1)C(=O)CN2C (stereo unspecified) -2.09%
NCc1cccc(-c2cc(C(F)(F)F)ccc2Cl)c1 -40.7%
CN1CCC2(Cc3ccccc3CN(C(=O)Cc3cccc(Cl)c3)C2)C1 (stereo unspecified) -13.9%
CN1CCCC2(Cc3ccccc3CN(C(=O)c3ccc(Cl)cc3)C2)C1 (stereo unspecified) -17.8%
O=C(O)c1ccc(-c2cnccn2)cc1 -16.6% [at 233 µM]
O=C1NCc2ccccc2CC12CCN(Cc1ccc(Cl)o1)C2 (stereo unspecified) -14.1%
O=C(c1cc(C2CC2)nc2c1c(C1CCCN1)nn2-c1ccccc1)N1CCC(F)CC1 (stereo unspecified) -14.7%
CCOC(=O)N1CCC(NC)CC1 6.82%
N#Cc1ccc(CN2CCC3(CN[S+](=O)([O-])c4cnccc4O3)C2)cc1 (stereo unspecified) -2.99%
Cn1nc(C2CCNC2)c2c(C(=O)NC3CC3)cc(C3CC3)nc21 (stereo unspecified) -13.8%
O=C(O)CCC(=O)N1Cc2ccccc2CC2(CCCN2Cc2cccnc2)C1 (stereo unspecified) -6.82%
CN1CC(=O)N(C2CCNCC2)Cc2c(NC3CCCCC3)ncnc21 -13%
O=C(OCC#CCSc1nnc(-c2cccc3ccccc23)o1)c1sccc1Cl 8.4% [at 64.5 µM]
O=C(c1ccc(C(F)(F)F)cc1)N1CCc2nc(C3CC3)nc(-c3ccc(Cl)cc3)c2C1 -19.2%
NCc1ccc(-c2cccc(Cl)c2)cc1 -14.7%
O=c1n(-c2cccc(Cl)c2)nc2n1CCN([S+](=O)([O-])c1ccccc1)C2 -36%
Cc1cc(C)cc(CN2CCC3(Cc4ccccc4CNC3=O)C2)c1 (stereo unspecified) -13.7%
CCCCN1C(=O)[C@@H]2C[C@@H](O)CN2C2(CN(Cc3cnc[nH]3)C2)C1=O 16.1% [at 64.5 µM]
CN1CC(=O)N(C2CCNC2)Cc2c(NCC3(O)CCCCC3)ncnc21 (stereo unspecified) -19.9%
O=C1c2ccccc2CN1C1CCN(Cc2ccsc2)CC1 -18.5%
CCOc1ccc(CN2CCC3(Cc4ccccc4CNC3=O)C2)cc1 (stereo unspecified) -18.2%
CC(=O)N1CC2(CCCN(CC3CCCCC3)C2)Cc2ccccc21 (stereo unspecified) -4.35%
Cc1cc(C(=O)N2CCC(F)CC2)c2c(C3CCCN3)noc2n1 (stereo unspecified) -10.6%
CC(C)Nc1ncnc2c1CN(C1CCCNC1)C(=O)CN2C (stereo unspecified) -17.1%
O=C(c1ccccc1)N1CCn2c(nn(-c3cccc(Cl)c3)c2=O)C1 -29%
C[C@]1(CO)[C@H]2Cc3sc(NC(=O)c4ccnc(Cl)c4)nc3[C@@H](CC(=O)O)[C@]2(C)CC[C@H]1O -0.718% [at 64.5 µM]

Potency, active:
CC(=O)NC(C)c1cc(F)c2cccnc2c1O (stereo unspecified) 17.2 µM
O=C(NC1CCCCC1)O[C@@H]1CO[C@H]2[C@@H]1OC[C@@H]2n1nnnc1SCc1ccco1 7.08 µM
CC(=O)N1CCC(C(=O)N2CCC3(CC2)NC(=O)N(c2cccc(Cl)c2)N3)CC1 12.6 µM
CCC(=O)NC(c1cccs1)c1cc(Cl)c2cccnc2c1O (stereo unspecified) 1.93 µM and 4.85 µM and 2.43 µM
Cc1cc(C)c(CN2CCC3(Cc4ccccc4CNC3=O)C2)c(C)c1 (stereo unspecified) 0.879 µM
CCOC(=O)N1CCC(N2CCCC(CCC(=O)Nc3ccc(OC)c(Cl)c3)C2)CC1 (stereo unspecified) 12.6 µM
CCOC(=O)Cn1c(=O)n(-c2ccccc2OC)c2nc(-c3cccc(F)c3)nc(C(N)=O)c21 4.4 µM
COc1ccc(-c2cc(-c3cccc(CO)c3)cn3cncc23)cc1 28.2 µM
COc1cccc(CNc2ccc([S+](=O)([O-])Nc3cc4ccccc4s3)cc2)c1O 19.3 µM
O=C1NCc2ccccc2CC12CCN(Cc1ccc(Br)cc1)C2 (stereo unspecified) 17.5 µM
O=C1NCc2ccccc2CC12CCN(Cc1ccc(Oc3ccccc3)cc1)C2 (stereo unspecified) 55.5 µM
O=[S+]([O-])(Nc1ccc(N2CCNCC2)cc1)c1ccc(NCc2ccc(Br)cc2O)cc1 21.7 µM
Nc1cc(-c2ccccc2)ccc1O 0.273 µM
NC(=O)c1cccc(CN2CCC3(CC2)Cc2ccccc2N(C(=O)c2ccc(Cl)cc2)C3)c1 22.1 µM
CCC(=O)NC(c1cccs1)c1cc([N+](=O)[O-])c2cccnc2c1O (stereo unspecified) 6.11 µM
C=CCn1cc(CN(Cc2ccco2)Cc2cccs2)c(C)n1 10 µM
CCC(=O)NC(c1cc(Cl)c2cccnc2c1O)C1CC1 (stereo unspecified) 12.2 µM
CCC(=O)NC(c1cc(Cl)c2cccnc2c1O)C(C)C (stereo unspecified) 10.9 µM
CC(=O)NC(c1ccco1)c1cc(Cl)c2cccnc2c1O (stereo unspecified) 4.85 µM
